In PubChem BioAssay (NCI) one finds growth data, which are given here for 18 compounds.

Among the test systems are BT-549 breast; MDA-MB-435 melanoma; SW-620 colon; MCF7 breast; HCT-116 colon; HCC-2998 colon; KM12 colon.
Test in all cases: NCI-60 one-dose screen, 48 h (100 = growth as untreated, 0 = no growth, -100 = all killed)
Common to all, as to details: 10 µM

The panel holds about 83,000 compounds, 20% with a hit somewhere; the sample as a whole holds those more often.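 Step 1: grow cells in 96-well plates. Step 2: add test compound at a single concentration. Step 3: incubate 48 h. Step 4: record percent growth.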 Values without a mark were called inactive. The source made the active and inactive calls. How the source made its calls: active means growth percent below 10; inactive means the rest.

For the compound `COc1cc(-c2nnc(-c3c(-c4ccc(F)cc4)nc4ccccn34)o2)cc(OC)c1OC`, the growth is 66.1% in the assay with BT-549 breast; 93.5% in the assay on MDA-MB-435 melanoma; 90% in the assay with SW-620 colon; 73.3% in the assay on MCF7 breast; 34.1% in the assay with HCT-116 colon; 105% in the assay with HCC-2998 colon. In the assay with KM12 colon, the growth was 81.7%.

Turning to `CC(C)(C)NC/C(=C\c1ccccc1)C(=O)c1ccccc1`, the growth with BT-549 breast was 15.8%; in the assay with MDA-MB-435 melanoma it was 4.28% (active); in the assay on SW-620 colon, -30.6% (active); in the assay on MCF7 breast, 7.56% (active); in the assay on HCT-116 colon, -95.3% (active); in the assay with HCC-2998 colon it was -78.6% (active). Besides, the growth in the assay with KM12 colon was 14%.

On to `COc1ccc(OC)c(NC(=O)c2sc3nc4c(cc3c2N)C(=O)CCC4)c1`, for which the growth with BT-549 breast is 93.7%; in the assay on MDA-MB-435 melanoma, 28.4%; in the assay with SW-620 colon, 82.3%; in the assay on MCF7 breast, 81.3%; in the assay with HCT-116 colon it was 97%; in the assay with HCC-2998 colon, 78.6%. For the same compound, the growth in the assay with KM12 colon is 74.8%.

On to `COc1cc(-c2cc(C(=O)N3CCN(C(=O)c4ccccc4NCc4cccs4)CC3)nc3cc(-c4ccccc4)nn23)cc(OC)c1OC`, for which the growth in the assay with BT-549 breast is 83.8%; in the assay on MDA-MB-435 melanoma, 6.28% (active); in the assay with SW-620 colon it was 51%; in the assay on MCF7 breast, 23.6%; with HCT-116 colon, 55.9%; in the assay with HCC-2998 colon, 101%. Also, the growth in the assay with KM12 colon was 27.5%.

With `O=C(NC(Cc1ccc(O)cc1)C(=O)N=Nc1c(O)[nH]c2ccccc12)c1ccccc1` (stereo not drawn), the growth in the assay on BT-549 breast was 102%; with MDA-MB-435 melanoma it was 103%; in the assay on SW-620 colon, 96.4%; with MCF7 breast, 103%; with HCT-116 colon, 99.3%; in the assay with KM12 colon it was 99.2%.

`C[C@]12CC[C@@H]3c4ccc(O)cc4C[C@@H](O)[C@H]3[C@@H]1CC[C@@H]2O`: the growth in the assay with BT-549 breast was 102%; with MDA-MB-435 melanoma, 95.8%; in the assay with SW-620 colon, 110%; with MCF7 breast it was 115%; in the assay with HCT-116 colon, 105%; in the assay on HCC-2998 colon, 118%. Besides, the growth in the assay with KM12 colon was 111%.

For the compound `COc1ccc2c(c1)N(CCO)C1=C(C(=O)OC1)C2c1cc(OC)c(OC)c(OC)c1` (stereo not drawn), the growth in the assay on BT-549 breast is 20.5%; with MDA-MB-435 melanoma, -48.2% (active); with SW-620 colon, 19.4%; with MCF7 breast, 19.3%; with HCT-116 colon it was 4.03% (active); with KM12 colon, -43% (active).

Consider `CCN(CC)CCCC(C)Nc1ccc2ccc(Cl)cc2n1` (stereo not drawn), for which the growth in the assay on BT-549 breast was 96.2%; in the assay on MDA-MB-435 melanoma it was 109%; with SW-620 colon, 97.9%; in the assay with MCF7 breast, 99.6%; in the assay on HCT-116 colon it was 92.2%; in the assay with HCC-2998 colon, 92.8%. Also, in the assay on KM12 colon, the growth is 104%.

On to `NC1=NC(=O)C(c2ccccc2)(c2ccccc2)S1`, for which the growth in the assay with BT-549 breast was 118%; in the assay on MDA-MB-435 melanoma it was 121%; with SW-620 colon, 108%; with MCF7 breast, 105%; in the assay with HCT-116 colon, 106%; in the assay on HCC-2998 colon, 108%. Moreover, the growth with KM12 colon was 107%.

On to `CC(C)(C#N)Nc1ccccc1`, for which the growth is 108% with BT-549 breast; 96.1% in the assay with MDA-MB-435 melanoma; 112% with SW-620 colon; 93.4% in the assay with MCF7 breast; 101% in the assay on HCT-116 colon; 115% in the assay with KM12 colon.

For `FC(F)(F)c1ccc(-c2cnc(-n3cc(COCCN4CCCCC4)nn3)nc2NC2CCCCCC2)cc1`, the growth was 68.1% with BT-549 breast; -68.9% (active) in the assay on MDA-MB-435 melanoma; 4.79% (active) in the assay on SW-620 colon; -1.43% (active) in the assay on MCF7 breast; 22.3% with HCT-116 colon; 6.9% (active) with HCC-2998 colon. Besides, the growth in the assay with KM12 colon was 17.6%.

In the case of `COC(=O)c1c(-c2ccccc2)csc1NC(=O)c1c(-c2ccccc2)noc1C`, the growth with BT-549 breast was 59.2%; in the assay with MDA-MB-435 melanoma, 32.7%; with SW-620 colon, 19.4%; in the assay on MCF7 breast it was 24.6%; in the assay with HCT-116 colon it was 6% (active); in the assay with HCC-2998 colon, 63.5%. Also, in the assay on KM12 colon, the growth is 27.9%.

Consider `CC(C)=CCc1cc(O)cc2c1OC(C=C(C)C)C1=C2C(=O)C2=C(C1=O)S(=O)(=O)CCN2` (stereo not drawn), for which the growth was 58.9% with BT-549 breast; -68.3% (active) in the assay on MDA-MB-435 melanoma; 4.52% (active) in the assay on SW-620 colon; -50% (active) in the assay on MCF7 breast; -8.73% (active) in the assay with HCT-116 colon; 36.4% with HCC-2998 colon. In the assay on KM12 colon, the growth is 69.2%.

As for `Nc1nc(Nc2ccccc2)n[nH]1`, the growth is 88.8% in the assay with BT-549 breast; 99.2% in the assay on MDA-MB-435 melanoma; 107% in the assay with SW-620 colon; 95.8% with MCF7 breast; 97.7% with HCT-116 colon; 98.1% in the assay with HCC-2998 colon. In addition, in the assay with KM12 colon, the growth is 107%.

As for `CCOCCOCCOCCOCCOCCOCCOCCOCCOCCO` (tested in a mixture with another compound), the growth with BT-549 breast was -52.7% (active); in the assay on MDA-MB-435 melanoma, 19.4%; in the assay on SW-620 colon, 18.6%; with MCF7 breast it was 3.56% (active); with HCT-116 colon it was 3.57% (active); in the assay with HCC-2998 colon, 9.05% (active). Moreover, in the assay on KM12 colon, the growth is -18.3% (active).

For `CC1CC(=O)OC(C)C1` (stereo not drawn), the growth in the assay on BT-549 breast was 114%; with MDA-MB-435 melanoma, 96.7%; with SW-620 colon, 107%; in the assay on MCF7 breast it was 91.1%; with HCT-116 colon, 104%; with HCC-2998 colon, 92.5%. Also, the growth with KM12 colon was 110%.

Turning to `COc1ccc(-c2nc3sc(-c4ccccc4)c(-c4ccccc4)n3c2/C=C/C(=O)c2ccccn2)cc1`, the growth is 85.5% in the assay with BT-549 breast; 90.6% in the assay with MDA-MB-435 melanoma; 91% in the assay on SW-620 colon; 62% in the assay on MCF7 breast; 67.2% in the assay on HCT-116 colon; 90.9% with HCC-2998 colon. In the assay on KM12 colon, the growth was 83.6%.

For the compound `Nc1ccc2c(c1)Cc1cc(N)c(Br)cc1-2`, the growth in the assay with BT-549 breast was 94.4%; with MDA-MB-435 melanoma it was 102%; with SW-620 colon, 108%; in the assay on MCF7 breast it was 51.4%; in the assay with HCT-116 colon it was 101%; with HCC-2998 colon, 80.8%. The growth in the assay with KM12 colon is 99.6%.
